The nature of the test: cytotoxicity in HEK293 cells, dose response, cytotoxicity control, cell-based, plate reader, cherry-pick (AID 651899).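 Also: cells exposed to compound for 48 hours.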 To be noted: series mostly up to 26 µM.

Potency and affinity values are given separately. Calls of active or inactive are those of the source. A call without a number means that no potency is given here. No rule for the calls is given here.

Experimental findings from PubChem BioAssay AID651899 (Broad Institute, 2012) are described below.

As to `COc1cc2c3cc1Oc1cc(ccc1O)C[C@@H]1c4c(cc(OC)c(O)c4Oc4cccc(c4)C[C@@H]3N(C)CC2)CC[N+]1(C)C`, the call was inactive.
Then `CC(=O)N1CCN(c2ccc([N+](=O)[O-])cc2C=C2C(=O)NC(=O)NC2=O)CC1`, with “inactive”; and `COc1ccc2c(c1)c(C(=O)CN1CCC3(CC1)OCCO3)c(C)n2Cc1ccccc1`, with “inactive”.
`Cc1nc2nc(SCC(=O)N3CCC4(CC3)OCCO4)nn2c(C)c1Cc1ccccc1`: the molecule was called inactive.
As for `O=c1[nH]c(N2CCN(Cc3ccc4c(c3)OCO4)CC2)nc2c1CCC2`, the molecule was called inactive.
Under `CCc1nc2ccc(Br)cc2c(=O)n1-c1ccccc1C(F)(F)F` stands “inactive”; under `O=[N+]([O-])c1ccc(C[n+]2c(-c3ccccc3)cc(-c3ccccc3)cc2-c2ccccc2)cc1`, “inactive”.
